Among the data in PubChem BioAssay (NCI) are growth values, retold here.

Holding throughout (assay): NCI-60 one-dose screen, 48 h (100 = growth as untreated, 0 = no growth, -100 = all killed)
Common to all, as to details: 10 µM unless noted

In test [1] the test system is NCI-H226 lung.
In test [2] the test system is NCI-H322M lung.
Test [3] relates to NCI-H460 lung.
For test [4], the system named is HOP-92 NSCLC.
Test [5] relates to NCI-H522 lung.
Test [6] has as its system A549/ATCC NSCLC.
The subject of test [7] is 786-0 renal.
In test [8] the test system is COLO 205 colon.
Test [9] deals with DU-145 prostate.
Test [10] relates to HOP-62 NSCLC.

About 83,000 compounds went through this panel and 20% of them were active in at least one assay; those are over-represented in the sample as a whole.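 Values shown are percent growth following 48 h exposure of cells in 96-well plates to a single concentration of compound; below 10 was considered active.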 Unmarked numbers belong to inactive results. Active and inactive are the calls of the source.

As for `NC(=O)c1cc(-c2ccc3ncnc(N4CCc5cc(F)c(Cl)cc54)c3c2)cnc1N`, the growth in test [1] was 9.39% (active); in test [2], -3.06% (active); in test [3] it was 20%; in test [4], 15.8%; in [5] it was 19.1%; in test [6], 16.9%. Also, the growth in test [7] is 12.8%; in test [8] it was 54.8%; in test [9], 14.3%.

Turning to `OC1CCN(CCCOc2c3ccc(Cl)cc3nc3c2oc2ccc(Cl)cc23)CC1`, the growth is 2.57% (active) in [1]; 15% in [2]; -75.2% (active) in test [3]; 9.66% (active) in test [4]; 9.65% (active) in [5]; -52.9% (active) in test [6]. The growth in test [7] is -99% (active); in [8], -11.1% (active); in [9], -97.5% (active).

Consider `COc1ccc(NC2=C(Cl)C(=O)C(C)=C(C)C2=O)cc1OC`, for which the growth in test [1] was 92.6%; in test [2], 101%; in test [3] it was 96%; in [4], 130%; in test [5] it was 84.7%; in test [6], 87.2%. Further, the growth in [7] is 107%; in test [8], 110%; in test [9], 104%.

Take `O=[N+]([O-])c1ccc(O)c2ncccc12`: the growth is 48.7% in [1]; 39.1% in test [2]; 10.3% in [3]; 40.1% in [4]; 21.2% in [5]; 27% in test [6]. For the same compound, the figures for the growth in test [7], in [8] and in test [9] were 42.4%, 46.5% and 43.3%, respectively.

On to `COc1ccc([C@@H]2c3[nH]c4ccccc4c3CC3C(=O)N(C4CCN(Cc5c(F)cccc5F)CC4)CC(=O)N32)c(OC)c1` (some centres not stated), for which the growth in test [1] is 57% [5.26 µM]; in [2], 83.4% [5.26 µM]; in test [3], 65.7% [5.26 µM]; in [4], 18.8% [5.26 µM]; in [5] it was 67.6% [5.26 µM]; in [6] it was 50% [5.26 µM]. Moreover, the growth in test [7] was -35.9% [5.26 µM] (active); in test [8], 58.3% [5.26 µM]; in [9], 70.7% [5.26 µM].

Turning to `CCN1CCN(/C(=N\c2sc(-c3ccccc3)nc2-c2ccccc2)c2ccccc2)CC1`, the growth was 56.2% in test [1]; 91.8% in test [2]; 72.1% in test [3]; 71.6% in [5]; 51.2% in [7]; 84.5% in test [8]. Besides, the growth in [9] was 93.7%.

As for `Cc1ccc2ccc3ccc(C)nc3c2n1.Cc1ccc2ccc3ccc(C)nc3c2n1.Oc1c(Cl)cc(Cl)c2ccc(CN3CCCCC3)nc12.[Ru]`, the growth in [1] was -69% (active); in [2] it was -83.4% (active); in [3], -15.2% (active); in [4], -86.5% (active); in test [5], -68.8% (active); in test [6], -42.7% (active). Moreover, the values for the growth in test [7], in test [8] and in test [9] were -87.7% (active), -74.2% (active) and -93.3% (active), respectively.

With `CSc1ccc2c(c1)N(C(=O)/C(C#N)=C/c1c[nH]c3ccccc13)c1ccccc1S2`, the growth was 50.4% in test [1]; 86.1% in test [2]; 45.5% in test [3]; 44.1% in [4]; 5.48% (active) in test [5]; 50% in test [7]. Further, the growth in [8] was 40.8%; in [9], 51.3%.

As to `COc1ccc(C(=O)c2cc(C(=O)/C=C/c3c(Cl)cccc3Cl)c3cc(C)ccn23)cc1`, the growth is 103% in [1]; 98.3% in test [2]; 100% in [3]; 97.3% in [4]; 91.5% in test [5]; 99.6% in test [6]. For the same compound, the growth was 100% in test [7], 108% in test [8] and 106% in [9].

For `CC(O)C(NC(=O)C1CCCN1C(=O)CNC(=O)C1CC(=O)NCC(=O)NC(Cc2c[nH]c3ccccc23)C(=O)NC(Cc2ccc(O)cc2)C(=O)NCC(=O)NC(CO)C(=O)NC(CCC(N)=O)C(=O)NC(Cc2c[nH]c3ccccc23)C(=O)N1)C(=O)NCC(=O)NC(CCC(N)=O)C(=O)NC(CCCNC(=N)N)C(=O)NC(CC(=O)O)C(=O)O` (configuration not stated), the growth in test [1] was 107%; in [2] it was 95.2%; in test [3], 105%; in [4] it was 94%; in test [5], 94.9%; in test [6], 105%. For the same compound, the growth is 108% in [7], 109% in test [8] and 104% in test [9].

As to `N#Cc1c(-c2ccc(Cl)cc2)nc(SCc2ccc([N+](=O)[O-])cc2)nc1N1CCNCC1`, the growth in test [1] was 85.2%; in test [2], 40.5%; in [10] it was 57.1%; in test [3] it was -66.6% (active); in [4] it was -8.29% (active); in test [5], 64.1%. In addition, the growth was -50% (active) in test [7], -82% (active) in test [8] and 0.384% (active) in [9].

Consider `COc1cc(-c2nc3ccc(-c4nnc(SCC(=O)Nc5ccc(C(C)=O)cc5)o4)cc3[nH]2)cc(OC)c1OC`, for which the growth was 105% in test [1]; 99.5% in [2]; 103% in [3]; 92.5% in test [4]; 99.5% in [5]; 99.9% in test [6]. Also, the growth is 106% in test [7], 110% in test [8] and 115% in test [9].

Turning to `CN(C)c1ccc(/C=C2\Cc3c(F)ccc(Br)c3C2=O)cc1`, the growth in test [1] is 76.3%; in [2], 85.6%; in test [3] it was 88.7%; in [4], 91.5%; in test [5] it was 96.1%; in [6], 94.1%. The growth in test [7] is 98.2%; in test [8] it was 98.1%; in test [9] it was 97.5%.

On to `C#Cc1nc(C2=C(C)C(OC(=O)CCC(=O)O)CC2)cs1` (configuration not stated), for which the growth is 106% in [1]; 104% in [2]; 111% in [10]; 107% in test [3]; 106% in test [4]; 101% in test [5]. Further, the growth is -86.5% (active) in [7], 122% in test [8] and 106% in test [9].

In the case of `COc1ccc(/C=C2\SC(=Nc3cc(C)on3)NC2=O)cc1`, the growth is 102% in test [1]; 97.7% in test [2]; 103% in [3]; 94.4% in test [4]; 100% in test [5]; 102% in test [6]. In addition, the figures for the growth in test [7], in test [8] and in test [9] were 102%, 103% and 109%, respectively.

In the case of `CC(C)(C)OC(=O)N1C(=O)c2c(c3c4ccccc4[nH]c3c3ccc4ccccc4c23)C1=O`, the growth was 61.3% in test [1]; 52.8% in [2]; 37.3% in test [3]; 87.9% in [4]; 47.2% in test [5]; 59.7% in test [6]. Besides, the growth is 77.1% in test [7], 68.1% in test [8] and 57.3% in test [9].

On to `CC(C)(C)Nc1nc2c(OCCc3ccccc3)cccn2c1-c1ccc(O)cc1`, for which the growth in [1] is 63%; in test [2] it was 89.9%; in test [3] it was 45.8%; in test [4], 28.3%; in test [5], 57.5%; in test [6] it was 48.6%. In addition, the figures for the growth in test [7], in test [8] and in [9] were 73.3%, 85.6% and 97.3%, respectively.

Consider `COc1ccc(/C=N/NC(=O)c2[nH]c3ccc(Br)cc3c2-c2ccccc2)s1`, for which the growth is 47.8% in test [1]; 50.8% in test [2]; 3.58% (active) in test [3]; 52.1% in [4]; -30.1% (active) in test [5]; 31.5% in test [6]. The growth is 11.4% in test [7], -55.8% (active) in test [8] and 20.4% in test [9].

Take `CN1CCN(Cc2ccc(NC(=O)c3cncc(C#Cc4cnc5ccc(N6CCSCC6)nn45)c3)cc2C(F)(F)F)CC1`: the growth was -24.7% (active) in [1]; -23.9% (active) in [2]; -46.6% (active) in [3]; -48.6% (active) in test [4]; -75.4% (active) in test [5]; -77.7% (active) in test [7]. In addition, the growth in test [8] was -87.9% (active); in test [9], -83.2% (active).

Turning to `Cc1nc(-c2cc3ccccc3oc2=O)ccc1C(=O)/C=C/c1ccc(Cl)c(Cl)c1`, the growth is 108% in test [1]; 104% in test [2]; 100% in test [3]; 95.4% in [4]; 98.9% in test [5]; 107% in test [6]. The growth is 99.3% in test [7], 113% in [8] and 102% in test [9].

Take `COC(=O)C(Cc1ccccc1)NS(=O)(=O)/N=C1\NC(=O)NC1=C(Cl)Cl` (configuration not stated): the growth in test [1] is 107%; in test [2], 91.4%; in test [3] it was 97.6%; in test [4], 49.9%; in test [5] it was 96.2%; in test [7], 77%. For the same compound, the growth in [8] is 133%; in test [9] it was 105%.

As for `CCOc1ccc([C@H]2C(C(=O)c3ccc(Cl)cc3)C3(N[C@@H]2c2ccccc2)C(=O)Nc2ccc(Br)cc23)cc1` (some centres not stated), the growth is 47.3% in test [1]; 45.6% in [2]; 2.83% (active) in [3]; 16% in test [4]; 51.5% in [5]; 26% in test [6]. In addition, the growth in [7] was 23%; in test [8], 19.3%; in [9], 47.6%.

On to `CC(C)(O)c1cncc(-c2ccc3ncnc(N4CCc5cc(F)c(Cl)cc54)c3c2)c1`, for which the growth was 23.7% in test [1]; -0.361% (active) in test [2]; 17.2% in test [3]; -6.69% (active) in test [4]; 18.5% in [5]; 15.8% in test [6]. The growth in test [7] is 11.7%; in test [8], 30.1%; in test [9], 14.4%.

On to `CN(C)c1ccc(/C=c2\sc3nc4ccccc4n3c2=O)cc1`, for which the growth is 105% in [1]; 90.8% in test [2]; 105% in [3]; 103% in test [4]; 102% in test [5]; 117% in test [6]. Moreover, the growth was 98.5% in test [7], 111% in test [8] and 110% in [9].

Consider `Cc1nc2cnc(N)c(C#Cc3cncc(C(=O)Nc4ccc(Cl)c(C(F)(F)F)c4)c3)c2nc1C`, for which the growth in test [1] was 26.7%; in [2], 64.9%; in test [3], 53.8%; in [4] it was -23.9% (active); in [5] it was 89.5%; in test [6], 56.6%. The growth in test [7] is 64.3%; in test [8], 28.5%; in test [9] it was 69.4%.

For the compound `O=C(c1ccc(O)cc1)C1[C@H](c2ccc(Cl)cc2)[C@@H](c2ccccc2)NC12C(=O)Nc1ccc(Cl)cc12` (some centres not stated), the growth is 42.3% in test [1]; 61.2% in test [2]; 64.6% in [10]; 20.6% in [3]; 35.2% in test [4]; 71.7% in test [5]. For the same compound, the figures for the growth in test [7], in [8] and in [9] were 52.3%, 61% and 52.4%, respectively.

As for `COc1ccc(/C=C/C(=O)c2ccc(NC(=O)CSc3nnc(-c4ccc5nc(-c6ccc(Cl)cc6)[nH]c5c4)o3)cc2)cc1`, the growth in test [1] was 87.6%; in test [2], 103%; in [3] it was 102%; in test [4] it was 102%; in test [5], 79.1%; in test [6], 105%. In addition, the results for the growth in test [7], in test [8] and in test [9] were 99.6%, 118% and 108%, respectively.

Regarding `COc1cc(N=Cc2sc(Nc3nccs3)nc2O)cc(OC)c1OC`, the growth is 79.5% in test [1]; 74% in test [2]; 69.9% in test [3]; 72.8% in test [4]; 93.6% in [5]; 95.6% in test [6]. In addition, the growth was 96.6% in test [7], 99.6% in test [8] and 93.3% in test [9].
